Measurements: the supplement of paper PMC6555819

Tests used:
Assay in all cases: PBM binding z-score (relative to random genomic background probes); higher = stronger binding; sequences stand for … in GC…GCGATTGACAGCGTAGAATGAAGG
[1] = test system: RARb homodimer (NR concentration 270 nM)
Summary of the method: (§1)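 Ligand-free nuclear receptor dimers were applied to custom Agilent 4×180K protein-binding microarrays whose double-stranded probes carried direct-repeat seeds, single-nucleotide variants, half-site ablations and random human genomic background sequences in 34-nt variable regions. Incubation lasted 1 h. Binding z-scores were computed against the random background probes from regression-normalized fluorescence.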

[2] = test system: RARg:RXRa (NR concentration 270 nM, RXRa partner concentration 90 nM)
Summary of the method: as §1

[3] = test system: RARg homodimer (NR concentration 270 nM)
Summary of the method: as §1

[4] = test system: RXRa DBDmut IVT, anti-RXR (DBD mutation: RXRa K156A/R161A, NR concentration 90 nM)
Summary of the method: as §1

[5] = test system: RXRa homodimer (NR concentration 180 nM)
Summary of the method: as §1

[6] = test system: THRa:RXRa (NR concentration 90 nM, RXRa partner concentration 90 nM)
Summary of the method: as §1

[7] = test system: THRa homodimer (NR concentration 90 nM)
Summary of the method: as §1

[8] = test system: VDR:RXRa (NR concentration 270 nM, RXRa partner concentration 90 nM)
Summary of the method: as §1

[9] = test system: VDR homodimer (NR concentration 270 nM)
Summary of the method: as §1

| Sequence | PBM binding z-score [1] | PBM binding z-score [2] | PBM binding z-score [3] | PBM binding z-score [4] | PBM binding z-score [5] | PBM binding z-score [6] | PBM binding z-score [7] | PBM binding z-score [8] | PBM binding z-score [9] |
| --- | --- | --- | --- | --- | --- | --- | --- | --- | --- |
| TCGAGTAGGTTACGGGGGCATTTAGGGATGAAGA | 2.32 | 3.47 | 2.58 | 2.03 | 2.73 | 4.01 | 1.4 | 3.96 | 3.52 |
| AGCTCTAGGTAAAAGTTCAGTGAATCCCGAGGAT | 2.44 | 1.57 | 1.62 | 0.637 | 1.46 | 1.14 | 0.029 | 0.974 | 1.69 |
| CCTACTGGGCCACTCAGAGGTCATTGATCATATG | 4.26 | 4.46 | 3.39 | 0.734 | 4.43 | 3.41 | 1.71 | 4.06 | 2.75 |
| CCTACTGGGCCAAAACGGTCATTGATGCCGATAA | 1.39 | 0.276 | 0.635 | -0.682 | -0.274 | -0.206 | -0.538 | -0.116 | -0.184 |
| CGAACTAGGTCACCATGACAGTGAAGAGGTTGGA | 3.31 | 4.27 | 5.26 | 1.18 | 3.17 | 2.99 | 1.41 | 1.78 | 0.264 |
| ATCGAAAGGTCGAAGGTGAGTCTACCCACCCGAA | 2.48 | 4.41 | 3.67 | 0.805 | 5.11 | 2.24 | -0.0307 | 3.08 | 0.891 |
| CTATGTAGGTTAAGGGCGTCATTCAGTTTGAAAG | 0.798 | 0.63 | 0.752 | 0.53 | 0.739 | 1.42 | 0.232 | 0.981 | 0.4 |
| TAGCCTAAGTCATGGGCCAGTATACCACGCGAAC | 0.0501 | 0.0528 | 0.13 | -0.416 | 0.289 | -0.0695 | -0.257 | -0.25 | -0.135 |
| CTAACTAGGTCACAGAGGTCAAAGTCCGTGCGTA | 5.46 | 7.35 | 7.81 | 3.52 | 7.99 | 4.64 | 3.13 | 8.06 | 7.07 |
| CTATGTAGGTTAAGGGTGTCATTCAGTTTGAAAG | 1.44 | 1.38 | 0.949 | 0.738 | 1.35 | 1.04 | 0.005 | 3.24 | 1.42 |
| CTATGCAGGTTAAGGGGGTCATTCAGTTTGAAAG | 3.8 | 5.13 | 4.11 | 2.38 | 6.2 | 3.91 | 2.28 | 7.5 | 5.99 |
| ATACGTAGGTTAGGGTCATTCAGAAAGTAGGGAA | 3.19 | 4.12 | 3.37 | 2.35 | 5.33 | 4.07 | 2.92 | 4.37 | 3.67 |
| TCTAGTTCGTCACGGAGGTCACACACGACGGGTA | 4.28 | 4.52 | 4.04 | 2.51 | 4.68 | 3.67 | 2.73 | 4.68 | 3.58 |
